Measurements: the supplement of paper PMC9262897, “Low-cost anti-mycobacterial drug discovery using engineered E. coli” (Nature Communications, 2022)
Structures can show the parent of a compound that is named as a salt. ± gives the standard deviation of the averaged measurements.

Key:
Assay in all cases: growth (OD600 after 10 h); higher = more growth (less inhibition)
[1] = tested on: E. coli TESEC Alr+ wild-type control; conditions: compound 0.1 mM; raw OD600 reference: median of DMSO wells 0.241, cell-free background 0.041
Protocol: (§1)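 TESEC Mtb Alr E. coli, or the Alr+ wild-type control, in 384-well plates with Prestwick library compounds at 0.1 mM and 1% DMSO, across arabinose induction levels of 1E3 to 1E7 nM. Growth is read as OD600 after 10 h at 37 °C in triplicate biological replicates.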

E. coli TESEC Mtb Alr [2] = conditions: compound 0.1 mM
Protocol: as §1

E. coli TESEC Mtb Asd = conditions: compound 0.1 mM
Protocol: (§2)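 TESEC E. coli strains in which the native enzyme is deleted and replaced by arabinose-inducible Mtb Asd, DapB, CysH or TrpD, each grown in its selective medium. Strains were screened against the Prestwick library at 0.1 mM and 1% DMSO in 384-well format at low and high arabinose induction. Growth is read as OD600 after 10 h in triplicate.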

E. coli TESEC Mtb DapB = conditions: compound 0.1 mM
Protocol: as §2

[3] = tested on: E. coli TESEC Alr+ wild-type control; conditions: compound 0.1 mM; raw OD600 reference: median of DMSO wells 0.49, cell-free background 0.052
Protocol: (§3)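 TESEC Mtb Alr E. coli (ΔaraC ΔtolC ΔentC Δalr ΔdadX, arabinose-inducible Mtb Alr) or the Alr+ wild-type control strain, grown in defined M9-fructose medium without D-alanine in 96-well plates with Prestwick library compounds at 0.1 mM and 1% DMSO. Low Alr induction is 0.1 µM arabinose and high induction is 10 mM arabinose.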

E. coli TESEC Mtb Alr [4] = conditions: compound 0.1 mM; remark: listed apart in the source
Protocol: as §3

[5] = arabinose 1000 nM, raw OD600 reference: median of DMSO wells 0.294, cell-free background 0.041
[6] = arabinose 10000 nM, raw OD600 reference: median of DMSO wells 0.264, cell-free background 0.041
[7] = arabinose 100000 nM, raw OD600 reference: median of DMSO wells 0.201, cell-free background 0.041
[8] = arabinose 1000000 nM, raw OD600 reference: median of DMSO wells 0.193, cell-free background 0.041
[9] = arabinose 10000000 nM, raw OD600 reference: median of DMSO wells 0.146, cell-free background 0.041
[10] = arabinose induction (level): High, raw OD600 reference: median of DMSO wells 0.331, cell-free background 0.041
[11] = arabinose induction (level): Low, raw OD600 reference: median of DMSO wells 0.417, cell-free background 0.041
[12] = arabinose induction (level): High, raw OD600 reference: median of DMSO wells […], cell-free background 0.041
[13] = arabinose induction (level): Low, raw OD600 reference: median of DMSO wells 0.227, cell-free background 0.041
[14] = arabinose 100 nM, raw OD600 reference: median of DMSO wells 0.413, cell-free background 0.052
[15] = arabinose 10000000 nM, raw OD600 reference: median of DMSO wells […], cell-free background 0.052

Structure (SMILES)	growth [1]	growth (E. coli TESEC Mtb Alr [2]; [5])	growth (E. coli TESEC Mtb Alr [2]; [6])	growth (E. coli TESEC Mtb Alr [2]; [7])	growth (E. coli TESEC Mtb Alr [2]; [8])	growth (E. coli TESEC Mtb Alr [2]; [9])	growth (E. coli TESEC Mtb Asd; [10])	growth (E. coli TESEC Mtb Asd; [11])	growth (E. coli TESEC Mtb DapB; [12])	growth (E. coli TESEC Mtb DapB; [13])	growth [3]	growth (E. coli TESEC Mtb Alr [4]; [14])	growth (E. coli TESEC Mtb Alr [4]; [15])
NS(=O)(=O)c1cc(C2(O)NC(=O)c3ccccc32)ccc1Cl (stereo not drawn) [Chlorthalidone]	0.223 ± 0.0025	0.285 ± 0.012	0.255 ± 0.0039	0.193 ± 0.0099	0.168 ± 0.003	0.144 ± 0.0027	0.393 ± 0.037	0.462 ± 0.078	0.205 ± 0.016	0.208 ± 0.017	0.545 ± 0.05	0.415 ± 0.01	0.3322 ± 0.002
CN1CCCC(CC2c3ccccc3Sc3ccccc32)C1 (stereo not drawn) [Metixene hydrochloride]	0.0422 ± 0.00059	0.0424 ± 0.0015	0.0424 ± 0.00036	0.04217 ± 0.00038	0.04163 ± 0.00021	0.044 ± 0.0005	0.0629 ± 0.015	0.053 ± 0.0011	0.135 ± 0.07	0.0594 ± 0.0035	0.0609 ± 0.015	0.401 ± 0.0069	0.055 ± 0.0024
CCC(=O)O[C@]1(C(=O)CCl)[C@@H](C)C[C@H]2[C@@H]3CCC4=CC(=O)C=C[C@]4(C)[C@@]3(F)[C@@H](O)C[C@@]21C [Clobetasol propionate]	0.148 ± 0.0028	0.19 ± 0.034	0.186 ± 0.011	0.161 ± 0.01	0.0968 ± 0.0071	0.156 ± 0.0017	0.264 ± 0.097	0.178 ± 0.017	0.145 ± 0.019	0.169 ± 0.021	0.326 ± 0.017	0.407 ± 0.015	0.122 ± 0.05
OC(Cn1cncn1)(Cn1cncn1)c1ccc(F)cc1F [Fluconazole]	0.2384 ± 0.0019	0.29 ± 0.005	0.276 ± 0.0067	0.187 ± 0.029	0.211 ± 0.0083	0.14 ± 0.0056	0.267 ± 0.015	0.283 ± 0.037	0.195 ± 0.013	0.213 ± 0.032	0.505 ± 0.049	0.411 ± 0.012	0.357 ± 0.017
CC(=C(CCO)SSCC1CCCO1)N(C=O)Cc1cnc(C)nc1N (stereo in doubt) [Fursultiamine Hydrochloride]	0.245 ± 0.0085	0.313 ± 0.0078	0.282 ± 0.0063	0.208 ± 0.023	0.22 ± 0.0094	0.132 ± 0.0026	0.215 ± 0.0087	0.275 ± 0.052	0.195 ± 0.024	0.247 ± 0.012	0.583 ± 0.044	0.399 ± 0.013	0.323 ± 0.019
Cc1cc(NS(=O)(=O)c2ccc(N)cc2)no1 [Sulfamethoxazole]	0.252 ± 0.0032	0.271 ± 0.017	0.212 ± 0.011	0.228 ± 0.0092	0.126 ± 0.0035	0.139 ± 0.0076	0.404 ± 0.042	0.41 ± 0.063	0.185 ± 0.011	0.205 ± 0.024	0.45 ± 0.031	0.432 ± 0.013	0.346 ± 0.005
O=C(CCCCC(=O)Nc1c(I)cc(I)c(C(=O)O)c1I)Nc1c(I)cc(I)c(C(=O)O)c1I [Iodipamide]	0.249 ± 0.012	0.298 ± 0.0095	0.245 ± 0.0068	0.191 ± 0.0062	0.17 ± 0.0029	0.143 ± 0.0046	0.436 ± 0.022	0.452 ± 0.049	0.213 ± 0.0095	0.239 ± 0.03	0.527 ± 0.092	0.407 ± 0.013	0.346 ± 0.014
CCOC(=O)C1=C(C)NC(C)=C(C(=O)OC)C1c1cccc(Cl)c1Cl (stereo not drawn) [Felodipine]	0.0763 ± 0.012	0.0729 ± 0.024	0.0553 ± 0.0007	0.0562 ± 0.0017	0.0517 ± 0.00035	0.0625 ± 0.0023	0.0579 ± 0.0044	0.0538 ± 0.002	0.07363 ± 0.0005	0.0792 ± 0.032	0.0917 ± 0.0035	0.3 ± 0.099	0.0862 ± 0.0057
COc1ccc(NS(=O)(=O)c2ccc(N)cc2)nn1 [Sulfamethoxypyridazine]	0.2402 ± 0.0024	0.296 ± 0.011	0.236 ± 0.0055	0.226 ± 0.024	0.181 ± 0.0072	0.141 ± 0.0061	0.355 ± 0.042	0.393 ± 0.016	0.203 ± 0.012	0.22 ± 0.01	0.459 ± 0.011	0.408 ± 0.0075	0.367 ± 0.018
Nc1ccc(C(=O)O)c(O)c1 [4-aminosalicylic acid]	0.247 ± 0.0075	0.305 ± 0.011	0.277 ± 0.0057	0.201 ± 0.017	0.19 ± 0.004	0.153 ± 0.0068	0.222 ± 0.024	0.377 ± 0.086	0.199 ± 0.025	0.263 ± 0.017	0.545 ± 0.044	0.422 ± 0.0061	0.302 ± 0.014
Clc1ccc2nsnc2c1NC1=NCCN1 [Tizanidine HCl]	0.245 ± 0.011	0.287 ± 0.017	0.262 ± 0.00087	0.193 ± 0.028	0.185 ± 0.0059	0.142 ± 0.0064	0.248 ± 0.011	0.383 ± 0.057	0.216 ± 0.032	0.222 ± 0.022	0.623 ± 0.019	0.401 ± 0.0081	0.325 ± 0.015
CCCCCCCCNC(C)C(O)c1ccc(SC(C)C)cc1 (stereo not drawn) [Suloctidil]	0.0763 ± 0.037	0.0398 ± 0.0011	0.0405 ± 0.00085	0.0403 ± 0.00044	0.0856 ± 0.078	0.0896 ± 0.085	0.191 ± 0.016	0.162 ± 0.074	0.153 ± 0.023	0.189 ± 0.019	0.0529 ± 0.0091	0.0587 ± 0.0041	0.0516 ± 0.00081
C[C@@H]1CCC[C@H](C)N1NC(=O)c1ccc(Cl)c(S(N)(=O)=O)c1 [Clopamide]	0.235 ± 0.0084	0.294 ± 0.02	0.251 ± 0.0061	0.217 ± 0.022	0.173 ± 0.0061	0.135 ± 0.002	0.283 ± 0.036	0.354 ± 0.031	0.199 ± 0.01	0.225 ± 0.0079	0.581 ± 0.048	0.419 ± 0.011	0.345 ± 0.015
CC(=O)Nc1nnc(S(N)(=O)=O)s1 [Acetazolamide]	0.249 ± 0.017	0.293 ± 0.023	0.253 ± 0.0037	0.234 ± 0.0084	0.166 ± 0.0058	0.141 ± 0.006	0.361 ± 0.014	0.394 ± 0.051	0.211 ± 0.015	0.253 ± 0.077	0.436 ± 0.042	0.408 ± 0.011	0.317 ± 0.05
C=Cc1c(C)c2cc3nc(cc4[nH]c(cc5nc(cc1[nH]2)C(C)=C5CCC(=O)O)c(CCC(=O)OC)c4C)[C@@]1(C)C3=CC=C(C(=O)OC)C1C(=O)OC.C=Cc1c(C)c2cc3nc(cc4[nH]c(cc5nc(cc1[nH]2)C(C)=C5CCC(=O)OC)c(CCC(=O)O)c4C)[C@@]1(C)C3=CC=C(C(=O)OC)C1C(=O)OC (stereo partly drawn) [Verteporfin]	0.313 ± 0.011	0.356 ± 0.011	0.289 ± 0.0059	0.443 ± 0.0078	0.179 ± 0.0041	0.218 ± 0.0072	0.329 ± 0.016	0.432 ± 0.0089	0.211 ± 0.024	0.277 ± 0.043	0.5678 ± 0.0038	0.556 ± 0.057	0.439 ± 0.021
C=CCN1CCCC1CNC(=O)c1cc2nn[nH]c2cc1OC (stereo not drawn) [Alizapride HCl]	0.234 ± 0.0057	0.277 ± 0.0082	0.271 ± 0.01	0.218 ± 0.025	0.191 ± 0.0082	0.143 ± 0.0052	0.299 ± 0.032	0.373 ± 0.05	0.217 ± 0.022	0.201 ± 0.017	0.536 ± 0.045	0.406 ± 0.011	0.336 ± 0.011
